# From ChEMBL document CHEMBL1961873, “Compounds: GSK PKIS; Assays: Nanosyn kinase panel” (2012)
# Legend:
# [1] = target: T1, Inhibitor of nuclear factor kappa-B kinase subunit epsilon (Homo sapiens) (UniProt Q14164); settings: at 1 µM;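 also: reported values are averaged percent inhibition figures against human IKKε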
# T1 sequence (whole entry): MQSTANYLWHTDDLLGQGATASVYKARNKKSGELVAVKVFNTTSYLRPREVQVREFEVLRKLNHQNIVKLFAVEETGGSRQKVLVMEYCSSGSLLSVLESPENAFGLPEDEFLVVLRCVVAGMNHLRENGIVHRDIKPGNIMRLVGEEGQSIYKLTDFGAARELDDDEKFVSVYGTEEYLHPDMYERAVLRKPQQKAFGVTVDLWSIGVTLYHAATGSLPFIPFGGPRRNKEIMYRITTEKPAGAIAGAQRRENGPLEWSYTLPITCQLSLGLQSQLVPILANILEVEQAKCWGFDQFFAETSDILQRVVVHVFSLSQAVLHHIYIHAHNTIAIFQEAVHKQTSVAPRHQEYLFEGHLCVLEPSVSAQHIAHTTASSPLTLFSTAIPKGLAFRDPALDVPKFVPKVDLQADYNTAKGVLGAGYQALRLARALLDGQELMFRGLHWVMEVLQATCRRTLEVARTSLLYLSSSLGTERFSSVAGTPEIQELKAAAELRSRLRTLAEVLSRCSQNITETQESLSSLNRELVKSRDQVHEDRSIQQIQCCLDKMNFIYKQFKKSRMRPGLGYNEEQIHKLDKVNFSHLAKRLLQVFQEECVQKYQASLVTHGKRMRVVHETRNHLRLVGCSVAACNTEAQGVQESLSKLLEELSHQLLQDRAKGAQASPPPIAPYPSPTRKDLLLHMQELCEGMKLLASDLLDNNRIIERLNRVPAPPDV
# [2] = target: T2, Serine/threonine-protein kinase Nek1 (Homo sapiens) (UniProt Q96PY6); settings: at 0.1 µM
# T2 sequence (whole entry): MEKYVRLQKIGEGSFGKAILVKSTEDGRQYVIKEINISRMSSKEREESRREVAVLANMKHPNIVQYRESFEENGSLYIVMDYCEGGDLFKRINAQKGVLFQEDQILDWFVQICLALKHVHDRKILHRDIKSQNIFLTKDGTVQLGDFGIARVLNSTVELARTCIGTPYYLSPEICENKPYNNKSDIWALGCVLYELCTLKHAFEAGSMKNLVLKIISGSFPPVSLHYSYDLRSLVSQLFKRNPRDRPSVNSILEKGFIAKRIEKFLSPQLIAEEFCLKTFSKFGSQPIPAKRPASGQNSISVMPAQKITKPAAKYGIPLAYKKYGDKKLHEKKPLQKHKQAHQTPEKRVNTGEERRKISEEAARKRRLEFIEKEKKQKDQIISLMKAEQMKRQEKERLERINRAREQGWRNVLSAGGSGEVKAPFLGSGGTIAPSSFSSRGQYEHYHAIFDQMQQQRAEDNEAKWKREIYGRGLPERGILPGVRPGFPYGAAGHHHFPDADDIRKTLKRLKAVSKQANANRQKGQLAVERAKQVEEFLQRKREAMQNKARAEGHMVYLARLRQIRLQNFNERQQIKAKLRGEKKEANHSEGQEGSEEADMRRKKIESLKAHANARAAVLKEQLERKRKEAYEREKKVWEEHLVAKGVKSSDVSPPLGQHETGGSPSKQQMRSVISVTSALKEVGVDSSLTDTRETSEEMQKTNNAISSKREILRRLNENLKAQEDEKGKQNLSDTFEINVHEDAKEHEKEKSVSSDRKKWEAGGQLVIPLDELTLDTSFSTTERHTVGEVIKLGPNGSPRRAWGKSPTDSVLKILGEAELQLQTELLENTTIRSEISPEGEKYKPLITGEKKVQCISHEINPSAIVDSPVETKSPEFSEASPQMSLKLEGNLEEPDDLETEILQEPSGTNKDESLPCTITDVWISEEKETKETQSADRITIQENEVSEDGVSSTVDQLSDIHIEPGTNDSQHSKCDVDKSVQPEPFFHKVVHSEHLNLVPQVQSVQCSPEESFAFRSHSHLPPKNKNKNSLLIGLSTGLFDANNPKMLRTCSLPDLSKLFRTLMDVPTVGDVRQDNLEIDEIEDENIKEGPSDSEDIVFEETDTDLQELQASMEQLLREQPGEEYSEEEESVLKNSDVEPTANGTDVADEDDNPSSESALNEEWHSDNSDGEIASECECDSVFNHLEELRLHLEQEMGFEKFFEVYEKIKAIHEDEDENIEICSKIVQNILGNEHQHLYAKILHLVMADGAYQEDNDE
# [3] = target: T2, Serine/threonine-protein kinase Nek1 (Homo sapiens); settings: at 1 µM
# [4] = target: T3, Serine/threonine-protein kinase Nek2 (Homo sapiens) (UniProt P51955); settings: at 0.1 µM
# T3 sequence (whole entry): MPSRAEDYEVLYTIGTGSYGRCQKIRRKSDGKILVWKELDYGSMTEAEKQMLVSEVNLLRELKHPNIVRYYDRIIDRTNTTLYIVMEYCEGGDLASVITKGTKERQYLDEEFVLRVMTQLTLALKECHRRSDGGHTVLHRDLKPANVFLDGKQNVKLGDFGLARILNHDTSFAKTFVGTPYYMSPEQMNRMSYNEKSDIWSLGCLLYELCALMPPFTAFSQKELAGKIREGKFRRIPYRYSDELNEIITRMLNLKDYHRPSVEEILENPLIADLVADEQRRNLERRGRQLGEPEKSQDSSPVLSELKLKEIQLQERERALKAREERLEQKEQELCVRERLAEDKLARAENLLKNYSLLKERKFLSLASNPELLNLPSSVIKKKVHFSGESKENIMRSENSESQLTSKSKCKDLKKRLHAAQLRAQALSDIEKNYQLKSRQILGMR
# [5] = target: T3, Serine/threonine-protein kinase Nek2 (Homo sapiens); settings: at 1 µM
# [6] = target: Serine/threonine-protein kinase Nek6 (Homo sapiens) (UniProt Q9HC98); settings: at 0.1 µM
# [7] = target: Serine/threonine-protein kinase Nek6 (Homo sapiens) (UniProt Q9HC98); settings: at 1 µM
# [8] = target: Serine/threonine-protein kinase Nek7 (Homo sapiens) (UniProt Q8TDX7); settings: at 0.1 µM
# [9] = target: Serine/threonine-protein kinase Nek7 (Homo sapiens) (UniProt Q8TDX7); settings: at 1 µM
# [10] = target: T4, Serine/threonine-protein kinase Nek9 (Homo sapiens) (UniProt Q8TD19); settings: at 0.1 µM;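 also: reported value is the mean percent inhibition of NEK9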
# T4 sequence (whole entry): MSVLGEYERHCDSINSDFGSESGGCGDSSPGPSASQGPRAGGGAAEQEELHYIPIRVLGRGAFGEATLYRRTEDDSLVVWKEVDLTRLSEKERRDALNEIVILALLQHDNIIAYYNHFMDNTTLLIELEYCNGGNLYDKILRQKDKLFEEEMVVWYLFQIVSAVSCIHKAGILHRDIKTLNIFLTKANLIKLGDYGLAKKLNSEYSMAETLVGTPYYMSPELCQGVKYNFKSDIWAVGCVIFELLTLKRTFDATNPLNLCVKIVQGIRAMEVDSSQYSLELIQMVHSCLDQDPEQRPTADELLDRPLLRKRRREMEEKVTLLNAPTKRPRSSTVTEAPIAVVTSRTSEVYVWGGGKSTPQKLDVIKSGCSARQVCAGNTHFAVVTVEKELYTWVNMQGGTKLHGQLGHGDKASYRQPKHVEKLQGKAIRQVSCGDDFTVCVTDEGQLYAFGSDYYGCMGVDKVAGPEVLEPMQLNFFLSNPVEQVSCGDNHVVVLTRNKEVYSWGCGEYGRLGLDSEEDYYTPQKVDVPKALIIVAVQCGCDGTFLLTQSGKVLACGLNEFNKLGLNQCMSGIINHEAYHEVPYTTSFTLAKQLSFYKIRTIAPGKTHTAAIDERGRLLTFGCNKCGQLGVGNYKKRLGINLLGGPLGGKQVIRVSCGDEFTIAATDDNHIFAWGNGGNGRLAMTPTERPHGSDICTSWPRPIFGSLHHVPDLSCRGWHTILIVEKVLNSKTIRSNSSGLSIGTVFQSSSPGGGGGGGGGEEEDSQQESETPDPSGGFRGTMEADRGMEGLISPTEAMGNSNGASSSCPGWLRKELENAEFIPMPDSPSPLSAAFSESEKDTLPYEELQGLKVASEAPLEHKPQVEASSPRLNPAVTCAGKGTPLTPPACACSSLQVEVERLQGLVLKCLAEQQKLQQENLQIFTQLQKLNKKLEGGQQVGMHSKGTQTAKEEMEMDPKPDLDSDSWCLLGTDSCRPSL
# Sequence of Serine/threonine-protein kinase Nek6 (Homo sapiens) (Q9HC98 whole entry): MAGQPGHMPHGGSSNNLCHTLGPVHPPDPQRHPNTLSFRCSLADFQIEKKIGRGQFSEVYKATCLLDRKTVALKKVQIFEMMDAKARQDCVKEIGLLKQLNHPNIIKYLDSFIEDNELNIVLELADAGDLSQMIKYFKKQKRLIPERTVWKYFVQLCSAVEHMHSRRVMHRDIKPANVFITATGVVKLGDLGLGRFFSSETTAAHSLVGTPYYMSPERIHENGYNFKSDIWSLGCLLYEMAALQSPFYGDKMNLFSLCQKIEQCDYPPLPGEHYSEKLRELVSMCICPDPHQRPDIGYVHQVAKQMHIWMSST
# Sequence of Serine/threonine-protein kinase Nek7 (Homo sapiens) (Q8TDX7 whole entry, looked up): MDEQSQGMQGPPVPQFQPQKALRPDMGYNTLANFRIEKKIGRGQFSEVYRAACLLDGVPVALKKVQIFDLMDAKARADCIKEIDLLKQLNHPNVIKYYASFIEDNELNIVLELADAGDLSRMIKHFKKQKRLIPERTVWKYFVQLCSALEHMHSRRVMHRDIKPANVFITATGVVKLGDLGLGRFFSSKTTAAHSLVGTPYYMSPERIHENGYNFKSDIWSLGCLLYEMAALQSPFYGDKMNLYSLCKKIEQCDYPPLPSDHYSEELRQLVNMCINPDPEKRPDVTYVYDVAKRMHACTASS
compound,measurement,setting,value
COc1cc(C)c(N(C)C(=O)CN(C)C)cc1Nc1nc(Nc2cccc(F)c2C(N)=O)c2cc[nH]c2n1,inhibition,[1],0.91%
same,inhibition,[2],1.9%
same,inhibition,[3],1.66%
same,inhibition,[4],3.24%
same,inhibition,[5],3.64%
same,inhibition,[6],1.26%
same,inhibition,[7],-1.46%
same,inhibition,[8],3.13%
same,inhibition,[9],2.22%
same,inhibition,[10],5.24%
c1ccc(Oc2ccc(Nc3ncc(-c4ccccc4)o3)cc2)cc1,inhibition,[1],3.43%
same,inhibition,[2],0.18%
same,inhibition,[3],1.89%
same,inhibition,[4],1.83%
same,inhibition,[5],1.51%
same,inhibition,[6],-0.2%
same,inhibition,[7],0.96%
same,inhibition,[9],1.97%
same,inhibition,[10],0.25%
Fc1ccc(-c2nc3n(c2-c2ccncc2)CCS3)cc1,inhibition,[1],4.11%
same,inhibition,[2],2.77%
same,inhibition,[3],2.98%
same,inhibition,[4],4.83%
same,inhibition,[5],4.36%
same,inhibition,[6],0.55%
same,inhibition,[7],0.72%
same,inhibition,[8],5.52%
same,inhibition,[9],2.5%
same,inhibition,[10],2.21%
NS(=O)(=O)c1ccc(Nc2cc(-c3ccc(O)c(F)c3)n[nH]2)cc1,inhibition,[1],-0.51%
same,inhibition,[2],-0.93%
same,inhibition,[3],-1.21%
same,inhibition,[4],-3.94%
same,inhibition,[5],-3.05%
same,inhibition,[6],-4.94%
same,inhibition,[7],-2.21%
same,inhibition,[8],-0.59%
same,inhibition,[9],-3.23%
same,inhibition,[10],5.12%
Fc1ccc(-c2ncn(C3CCNCC3)c2-c2ccnc(Oc3ccc(Oc4ccccc4)cc3)n2)cc1,inhibition,[1],6.34%
same,inhibition,[2],1.09%
same,inhibition,[3],1.58%
same,inhibition,[4],5.87%
same,inhibition,[5],3.38%
same,inhibition,[6],-2.46%
same,inhibition,[7],2.86%
same,inhibition,[8],3.94%
same,inhibition,[9],9.34%
same,inhibition,[10],4.61%
CCc1cccc(CC)c1/C=C/c1cncc(C(=O)NC)c1,inhibition,[1],3.78%
same,inhibition,[2],1.27%
same,inhibition,[3],1.92%
same,inhibition,[4],3.4%
same,inhibition,[5],3.05%
same,inhibition,[6],0.31%
same,inhibition,[7],0.68%
same,inhibition,[8],2.82%
same,inhibition,[9],2.39%
same,inhibition,[10],8.92%
NC(=O)c1cc(-c2ccncc2)cc(-c2ccccc2)c1N,inhibition,[1],14.9%
same,inhibition,[2],3.64%
same,inhibition,[3],3.27%
same,inhibition,[4],6.42%
same,inhibition,[5],6.13%
same,inhibition,[6],2.63%
same,inhibition,[7],-0.35%
same,inhibition,[8],4.53%
same,inhibition,[9],3.98%
same,inhibition,[10],9.48%
NC(=O)Cc1ccccc1Oc1nccc(-c2c(-c3ccc(F)cc3)ncn2C2CCNCC2)n1,inhibition,[1],0.67%
same,inhibition,[2],1.64%
same,inhibition,[3],4.11%
same,inhibition,[4],2.13%
same,inhibition,[5],4.35%
same,inhibition,[6],0.28%
same,inhibition,[7],1.26%
same,inhibition,[8],3.21%
same,inhibition,[9],2.73%
same,inhibition,[10],10.9%
CN(C)CCOc1ccc(-c2cc(-c3ccc4c(c3)CCC4=NO)c(-c3ccncc3)o2)cc1,inhibition,[1],0%
same,inhibition,[2],0.25%
same,inhibition,[3],0.32%
same,inhibition,[4],-0.54%
same,inhibition,[5],0.32%
same,inhibition,[6],-0.38%
same,inhibition,[7],-0.66%
same,inhibition,[8],-2.05%
same,inhibition,[9],0.51%
same,inhibition,[10],-0.48%
